Assay outcomes as filed in PubChem.
NR3A LBD binder: modulates the human NR3A ligand-binding domain | NR3A LBD differential scanning fluorimetry, Tm shift; 0% = protein alone, 100% = glycine-bound protein | Tm shift relative to glycine control, % at 25 µM | 340,000 compounds, 2.5% hits | AID 1259313;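 active means melting temperature shift of at least 10% of the positive control shift, at one fixed dose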
MPTP inh: permeability transition pore inhibition. isolated mouse mitochondria, Ca2+ swelling absorbance, 30 min. inhibition, % at 10 µM. 360,000 compounds, 1.4% hits. AID 602449;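 active means inhibition of 50% or more, scaled per plate between neutral and stimulator controls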
Beta cell apopt: blocks beta cell apoptosis. AID 435005. INS-1E cytokine-induced death, ATP luminescence, 48 h; percent of positive-control rescue, neutral wells zero. 300,000 compounds, 0.8% hits. protection from apoptosis, % (test concentration not listed);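 active means Every replicate reaches about 75%, or at least half do and their mean reaches it too, limit read from the data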;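 further: higher means more ATP so stronger rescue from cytokine killing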
Mdm2 MdmX PPI: disrupts the human Mdm2-MdmX interaction. O15151+Q00987. SaOS-2 split-luciferase Mdm2/MdmX complementation, luminescence. inhibition, % at 8 µM. 330,000 compounds, 3% hits;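 active means inhibition of at least 50% at 8 µM in the primary screen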
Target sequence (O15151 whole entry, looked up): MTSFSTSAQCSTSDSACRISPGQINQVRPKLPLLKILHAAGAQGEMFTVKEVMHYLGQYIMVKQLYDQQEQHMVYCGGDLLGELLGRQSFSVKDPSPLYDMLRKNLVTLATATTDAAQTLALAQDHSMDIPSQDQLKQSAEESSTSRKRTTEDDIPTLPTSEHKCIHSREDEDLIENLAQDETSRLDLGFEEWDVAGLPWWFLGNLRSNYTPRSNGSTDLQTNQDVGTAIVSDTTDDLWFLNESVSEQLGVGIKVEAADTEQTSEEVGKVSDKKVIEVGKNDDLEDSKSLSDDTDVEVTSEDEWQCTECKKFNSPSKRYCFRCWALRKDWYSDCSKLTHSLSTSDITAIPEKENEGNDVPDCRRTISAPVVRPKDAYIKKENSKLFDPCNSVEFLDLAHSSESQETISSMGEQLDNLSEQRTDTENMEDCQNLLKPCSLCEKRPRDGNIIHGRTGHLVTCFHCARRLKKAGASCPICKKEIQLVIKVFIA
Target sequence (Q00987 whole entry, looked up): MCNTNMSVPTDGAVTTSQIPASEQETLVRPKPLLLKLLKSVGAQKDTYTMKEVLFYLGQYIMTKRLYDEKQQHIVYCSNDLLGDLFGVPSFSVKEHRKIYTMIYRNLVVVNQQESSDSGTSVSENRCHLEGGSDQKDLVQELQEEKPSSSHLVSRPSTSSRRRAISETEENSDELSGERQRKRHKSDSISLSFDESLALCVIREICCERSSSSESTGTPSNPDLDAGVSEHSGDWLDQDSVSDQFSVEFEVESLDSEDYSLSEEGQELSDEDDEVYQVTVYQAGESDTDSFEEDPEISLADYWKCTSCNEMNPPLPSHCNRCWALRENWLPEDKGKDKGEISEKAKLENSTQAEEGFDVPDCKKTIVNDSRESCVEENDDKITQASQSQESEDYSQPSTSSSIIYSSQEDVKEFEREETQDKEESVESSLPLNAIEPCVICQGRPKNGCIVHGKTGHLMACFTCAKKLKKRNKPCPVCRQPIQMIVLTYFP
CSC inhib: blocks cancer stem cells; inhibition, % at 7.5 µM; 300,000 compounds, 1.1% hits; cancer stem cell-like cells viability, luminescence; in the data active means inhibition above about 75%; tested in HMLE shEcad cells
Gli-Sufu antag: blocks Gli-Sufu signaling in a luciferase reporter. inhibition, % at 5 µM. Sufu-KO-LIGHT fibroblasts, Gli luciferase reporter luminescence. AID 588413. 340,000 compounds, 0.74% hits;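 active means inhibition above about 55%, limit read from the data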
Gli antag conf: Gli-SUFU antagonism confirmation, single concentration; shares compounds with Gli-Sufu antag; Sufu-KO-LIGHT cells, Gli luciferase reporter, luminescence; inhibition, % at 5 µM; 2,500 compounds, 40% hits; AID 602428;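 active means mean inhibition at 5 µM reaching about 45%, limit read from the data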
SufuKO cytotox: counter-screen for Gli-SUFU antagonists: cytotoxicity. 2,500 compounds, 32% hits. cytotoxicity, % at 5 µM. shares compounds with Gli-Sufu antag. Sufu-KO-LIGHT cells cytotoxicity, ATP luminescence;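 active means mean cytotoxicity at 5 µM above about 25%, limit read from the data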;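 further: cells exposed to compound overnight for roughly 16 to 18 hours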
Wnt3a cs: Wnt3a reporter inhibition counter-screen; shares compounds with Gli-Sufu antag; Wnt-LIGHT cells, Wnt3a-driven luciferase reporter, luminescence; inhibition, % at 6.25 µM; 2,500 compounds, 20% hits; AID 651995;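 active means mean inhibition above about 25%, limit read from the data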
A number is an active result; . = inactive; / = no result given. This is a sample that favours compounds with a hit; in the whole collection about 6.6% have one here.

SMILES	NR3A LBD binder	MPTP inh	Beta cell apopt	Mdm2 MdmX PPI	CSC inhib	Gli-Sufu antag	Gli antag conf	SufuKO cytotox	Wnt3a cs
C[C@H](CO)N1C[C@H](C)[C@@H](CN(C)C(=O)Nc2ccc3c(c2)OCO3)Oc2ccc(NS(=O)(=O)c3ccccc3)cc2C1=O	.	.	.	.	.	.	/	/	/
O=C(C[C@H]1C[C@H](C(=O)N2CCOCC2)[C@@]2(CCC3CCCC3)c3[nH]c4cc(-c5ccco5)ccc4c3CCN2C1=O)NCCN1CCOCC1	.	.	/	.	/	.	/	/	/
CN1/C(=C\P(=O)(N(C)C)N(C)C)C(C)(C)c2ccccc21	.	.	87	.	.	76	70	30	29
CCOC(=O)C1=CN(Cc2ccco2)S(=O)(=O)N(C)C1c1cccc(OC)c1 (centres undefined)	.	.	/	.	/	.	/	/	/
CCN1C(=NCCCOC(C)C)N[C@@H](CCc2ccccc2)[C@H](C(=O)NCCCOC(C)C)[C@H]1C	.	.	.	.	.	56	57	30	.
Clc1ccc(C[n+]2cc(-c3ccccc3)n3c2CCCCC3)c(Cl)c1	.	.	.	.	.	85.6	87.1	44.1	.
CC(=O)Nc1ccc2nc(NC(=O)CS(=O)(=O)c3ccccc3)sc2c1	.	.	.	.	.	.	/	/	/
COc1cccc(-c2oc3c(c2-c2ccc(Br)nc2)C(O)CCC3)c1 (centres undefined)	/	.	/	/	/	/	/	/	/
CC1=C(C)CC(C(=O)NNC(=O)c2csc(C)c2C)C(C(=O)O)C1 (centres undefined)	.	.	.	.	.	.	/	/	/
N#C/C(=C/c1ccc(-c2ccc([N+](=O)[O-])cc2)o1)C(=O)Nc1nc(-c2cccs2)cs1	.	.	/	/	/	72	84	.	33
CC1(C)Oc2ccc3ccc(=O)oc3c2C[C@H]1O[C@@H]1O[C@H](CO)[C@@H](O)[C@H](O)[C@H]1O	.	.	.	.	.	.	/	/	/
Cc1ccsc1CN(C(=O)c1ccccc1)C1CCS(=O)(=O)C1 (centres undefined)	.	.	.	.	.	.	/	/	/
COc1ccc2[nH]c3c(NCCN4CCCCC4)ncnc3c2c1	/	.	.	.	.	/	/	/	/
CCC(C(=O)NC1CCCC1)N(C(=O)Cn1nnc(-c2ccc(C)o2)n1)c1cccc(OC)c1 (centres undefined)	.	.	.	.	.	.	/	/	/
CC1CCCCN1C(=O)Cn1cnc2cc([N+](=O)[O-])ccc2c1=O (centres undefined)	.	.	.	.	.	55	.	.	.
c1ccc(OCC2CCNCC2)nc1	.	.	/	.	.	.	/	/	/
CC(Oc1ccc(F)cc1)C(=O)Nc1cc(Cl)ccc1-n1cncn1 (centres undefined)	.	.	.	.	/	.	/	/	/
COc1ccc(CNCC(O)(c2ccc(F)cc2)c2ccc(F)cc2)cc1OC	.	.	.	.	.	65	.	36	.
CNc1nc(=S)[nH]c2ccccc12	.	.	.	.	.	.	/	/	/
CNC(=O)N(O)C1N(NC(=O)Nc2ccccc2)C(=S)SC1(C)C (centres undefined)	.	.	.	.	.	.	/	/	/
NS(=O)(=O)c1ccc(OC(=O)CNC(=O)OCc2ccccc2)cc1	.	.	.	.	.	.	/	/	/
O=C(O)c1ccc(OCc2cn3ccccc3n2)cc1	.	.	.	.	.	.	/	/	/
O=c1cc(-c2ccccc2)[nH]c2ccc(F)cc12	.	.	.	/	.	.	/	/	/
CCOC(=O)c1c(C)[nH]c(C(=O)OCc2nc3ccsc3c(=O)[nH]2)c1C	/	.	/	/	/	/	/	/	/
COc1ccc(-c2nc3n(c(=O)c2C#N)CCS3)cc1	.	.	.	.	.	56	.	.	.
SMILES	NR3A LBD binder	MPTP inh	Beta cell apopt	Mdm2 MdmX PPI	CSC inhib	Gli-Sufu antag	Gli antag conf	SufuKO cytotox	Wnt3a cs
CCC1(c2ccc(F)cc2)NC(=O)N(CC(=O)Nc2cccc(S(=O)(=O)N3CCOCC3)c2)C1=O (centres undefined)	.	.	/	/	/	.	/	/	/
CCCCc1ccc(N=N/C(C(=O)Nc2cc(OC)c(NC(C)=O)cc2OC)=C(/C)O)cc1	.	.	.	.	.	64	.	.	.
CC(C)(C)c1ccc(C(=O)NCCN2CCOCC2)cc1	.	.	.	.	.	.	/	/	/
CC(=O)c1cnc(Nc2ccccc2)s1	.	.	.	.	.	57	.	.	.
CC#CC[N+](C)(C)CCCCCCCCCC	.	.	/	.	.	68	79	43	35
O=C(CCc1nc(-c2ccc(Cl)cc2)no1)NC1CCCCC1	.	.	.	.	.	.	/	/	/
CCCn1c(SC(C)C(=O)NC2CCCC(C)C2C)n[nH]c1=O (centres undefined)	/	.	/	/	/	/	/	/	/
COc1cccc(NC(=S)N2CCN(c3ccc([N+](=O)[O-])cc3)CC2)c1	.	.	.	.	.	.	/	/	/
Cc1nn(C(C)(C)C)c(OC(=O)c2ccco2)c1Sc1ccccc1	.	.	.	.	.	92	.	.	.
COc1cc(/C=N\Nc2nc3ccccc3[nH]2)cc(OC)c1OC	.	.	.	.	.	.	/	/	/
Clc1ccc(-c2c[n+](Cc3cccc(Cl)c3)c3n2CCC3)cc1	.	.	.	.	.	.	51	29	.
O=C(Nc1ccc(F)cc1)Nc1ccc(Cl)cn1	.	.	.	.	.	.	/	/	/
O=C(Nc1ccccc1O)c1cccc(S(=O)(=O)Nc2ccccc2O)c1	.	.	/	.	.	.	/	/	/
Cc1ccc(NC(=S)NC(=O)C2CCCCC2)c(Br)c1	.	.	.	.	.	.	/	/	/
COc1cccc(NC(=O)CNC(=O)[C@@H]2Cc3ccccc3CN2C(=O)OC(C)(C)C)c1	.	.	.	.	.	65	.	.	.
Cc1ccccc1NS(=O)(=O)c1nnc(NC(=O)C(C)C)s1	.	.	.	.	.	.	/	/	/
CCOc1ccc(/C(O)=C/C(=O)C(=O)Nc2ccc(S(=O)(=O)NC(C)=O)cc2)cc1	.	.	.	.	.	83.8	.	.	.
OC(CN1CCN(c2cccc(Cl)c2)CC1)c1ccc(F)cc1 (centres undefined)	.	.	.	.	.	69	.	.	.
O=C(/C=C/Nc1ccc(F)c(Cl)c1)c1ccco1	.	.	.	.	.	.	/	/	/
CCCc1nnc(SCC(=O)NC2CCCCC2)n1CCOC	.	.	.	.	.	.	/	/	/
